Assay [1] is described as follows: ATG_NFI_CIS: Attagene CIS-FACTORIAL HepG2 Assay for human Nuclear Factor I (NFI) (AID 2282989). The conditions noted are these: HepG2 cis-regulatory reporter, NFI response element transcription; actives raise or lower the signal. Put shortly: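 HepG2, transient MRTU, 24 h exposure; RNA→cDNA→PCR→FAM label→HpaI→CE fluorescence. Bidirectional fit, DMSO = baseline.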

Assay [2] addresses Myc proto-oncogene protein (Homo sapiens) (UniProt P01106). The assay is described as follows: ATG_Myc_CIS: Attagene CIS-FACTORIAL HepG2 Assay for human Myelocytomatosis (Myc) Proto-Oncogene Transcription Factor (AID 2282990). The following applies: HepG2, Attagene cis-reporter transcription factor activity; actives raise or lower the signal. In a few lines:
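Fluorescence intensity of reporter-specific cDNA fragments, separated by capillary electrophoresis, gives the signal. Transfected HepG2 cells carrying cis-promoter reporter constructs are incubated with compound for 24 h; DMSO serves as baseline.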

Assay [3] in a line: ATG_NF_kB_CIS: Attagene CIS-FACTORIAL HepG2 Assay for human Nuclear Factor Kappa B (NF-kB) (AID 2282991). The following applies: HepG2 Attagene cis-factorial NF-kB reporter mRNA; actives raise or lower the signal. In a few lines: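 HepG2, transient multi-reporter transfection, cis promoter elements (endogenous TFs). 24 h exposure. Total RNA → RT → PCR → 6-FAM label → HpaI → CE. Gain/loss vs DMSO.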

A short description of assay [4]: ATG_NRF2_ARE_CIS: Attagene CIS-FACTORIAL HepG2 Assay for human Nuclear Factor Erythroid 2 Related Factor 2 (NFR2) response to Antioxidant Response Elements (ARE) (AID 2282992).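 For AC50: reporter mRNA level measured by RT-PCR and capillary electrophoresis fluorescence.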 The conditions noted are these: HepG2 Attagene ARE/NRF2 reporter, transcription factor activity; actives raise or lower the signal. In a few lines: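 HepG2 cells transiently transfected with multiplexed cis-element reporter constructs, 24 h after chemical dosing; reporter mRNA quantified by RT-PCR, fluorescent primer extension, HpaI digestion and capillary electrophoresis. Bidirectional fit relative to DMSO.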

The nature of assay [5]: ATG_Oct_MLP_CIS: Attagene CIS-FACTORIAL HepG2 Assay for human Octamer-Binding Transcription Factor (Oct) (AID 2282993). The following applies: HepG2 Attagene cis-factorial Oct reporter, mRNA; actives raise or lower the signal. In a few lines:
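Multiplexed cis-reporter assay in human liver HepG2 cells, 24 h incubation. Reporter RNA amplified and labelled, then resolved by capillary electrophoresis; DMSO serves as negative control and baseline.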

For assay [6], the target named is Cellular tumor antigen p53 (Homo sapiens) (UniProt P04637). The assay is described as follows: ATG_p53_CIS: Attagene CIS-FACTORIAL HepG2 Assay for human p53 Transcription Factor (AID 2282994). The conditions noted are these: HepG2 p53 cis-element reporter, Attagene mRNA; actives raise or lower the signal. Put shortly:
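HepG2 cells transiently transfected with cis-regulated multiple reporter transcription units, dosed 24 h. Reporter mRNA measured by RT-PCR, 6-FAM primer extension, HpaI digestion and capillary electrophoresis; bidirectional fit relative to DMSO.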

Assay [7] in a line: BSK_3C_uPAR: BioMAP Diversity Plus: 3C Assay for Urokinase-type plasminogen activator receptor (uPAR) Biomarker Activity (AID 2282998). The conditions noted are these: BioMAP 3C HUVEC, uPAR biomarker ELISA; actives raise or lower the signal. In a few lines:
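Dose primary human umbilical vein endothelial cells, incubate 24 h, measure cell-surface uPAR by ELISA, then fit the signal in both directions against the DMSO negative control.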
In general terms: In an ELISA, binding on a coated surface is turned into a signal by an enzyme label.

A short description of assay [8]: BSK_3C_VCAM1: BioMAP Diversity Plus: 3C Assay for Vascular cell adhesion molecule 1 (VCAM1) Biomarker Activity (AID 2282999). The following applies: BioMAP 3C HUVEC, VCAM1 ELISA, cytokine-stimulated; actives raise or lower the signal. In a few lines: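 Human umbilical vein endothelial cells (3C system), biomarker read by ELISA 24 h after dosing; bidirectional fit against DMSO baseline. Cytotoxicity tracked by SRB total-protein staining in parallel cultures at biomarker time.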

Assay [9] can be described thus: BSK_3C_TissueFactor: BioMAP Diversity Plus: 3C Assay for Tissue Factor Biomarker Activity (AID 2282997). The following applies: BioMAP 3C HUVEC, tissue factor biomarker readout; actives raise or lower the signal. In a few lines:
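Endothelial monolayers (human umbilical vein, primary) are dosed, incubated 24 h, and assayed for Tissue Factor by ELISA; DMSO serves as negative control for bidirectional fitting.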

This is an account of results in PubChem BioAssay (EPA / NIEHS).

The source made the active and inactive calls. Rule for the calls: active = hit-call score of the fitted dose curve at least 0.9, where 1 is the maximum; inactive = score below 0.9.

Cellular tumor antigen p53 (Homo sapiens), sequence (P04637 whole entry, looked up): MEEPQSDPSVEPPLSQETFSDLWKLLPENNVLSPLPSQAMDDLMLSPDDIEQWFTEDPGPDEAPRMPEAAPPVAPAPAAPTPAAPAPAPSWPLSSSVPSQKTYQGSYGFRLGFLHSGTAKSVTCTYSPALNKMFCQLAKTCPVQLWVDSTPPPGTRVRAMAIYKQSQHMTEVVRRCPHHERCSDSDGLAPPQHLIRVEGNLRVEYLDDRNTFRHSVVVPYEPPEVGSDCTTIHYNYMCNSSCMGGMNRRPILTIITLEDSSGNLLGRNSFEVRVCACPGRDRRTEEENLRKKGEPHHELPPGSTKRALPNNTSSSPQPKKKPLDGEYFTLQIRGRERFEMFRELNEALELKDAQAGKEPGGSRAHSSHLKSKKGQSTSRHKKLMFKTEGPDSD
Myc proto-oncogene protein (Homo sapiens), sequence (P01106 whole entry, looked up, the tested form may be a part): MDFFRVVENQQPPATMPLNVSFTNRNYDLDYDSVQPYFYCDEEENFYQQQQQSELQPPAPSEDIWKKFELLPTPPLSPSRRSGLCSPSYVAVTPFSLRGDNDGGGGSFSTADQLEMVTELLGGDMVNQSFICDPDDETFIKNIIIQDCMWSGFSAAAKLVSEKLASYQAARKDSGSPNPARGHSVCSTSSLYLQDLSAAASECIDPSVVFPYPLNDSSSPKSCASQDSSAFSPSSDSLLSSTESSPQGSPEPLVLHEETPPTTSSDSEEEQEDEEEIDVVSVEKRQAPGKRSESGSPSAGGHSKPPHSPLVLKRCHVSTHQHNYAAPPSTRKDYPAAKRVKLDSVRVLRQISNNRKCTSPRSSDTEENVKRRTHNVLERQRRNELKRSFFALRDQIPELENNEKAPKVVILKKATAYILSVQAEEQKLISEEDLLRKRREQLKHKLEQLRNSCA

What is called AC50 is the concentration at which the activity in the assay is half-maximal. Regarding `NNc1nc(-c2ccc([N+](=O)[O-])cc2)cs1`, the outcome in assay [1], in [2], in assay [3], in [5] and in [6] was inactive. For the same compound, the AC50 in [4] was 1.95 µM (active).

In the case of `FC(F)(F)N1C(F)(F)C(F)(F)OC(F)(F)C1(F)F`, the call in assay [1], in assay [2], in assay [3], in assay [4], in assay [5] and in assay [6] was inactive.

Turning to `CCCCCCCCCCCCCC[n+]1ccccc1`, the result in [1], in [2], in [3], in [5] and in [6] was inactive. For the same compound, in assay [4], the concentration at half-maximal activity (AC50) is 0.172 µM (active).

In the case of `CC(C)(C)c1ccc(CCC=O)cc1`, the compound was called inactive in assay [1], in assay [2], in assay [3] and in [5]. For the same compound, the results for the half-maximal activity concentration (AC50) in assay [4] and in [6] were 130 µM (active) and 182 µM (active), respectively.

Regarding `CC1CNCC(C)O1` (stereo not drawn), the compound was called inactive in assay [1], in assay [2], in [3], in assay [4], in assay [5] and in assay [6].

`Brc1ccc(Oc2ccc(Br)cc2Br)cc1`: the compound was called inactive in [1], in assay [2], in assay [3], in [4], in assay [5] and in assay [6].

On to `c1ccc2c(c1)CCC2`, for which the compound was classed as inactive in assay [1], in assay [2], in assay [3], in assay [4], in [5] and in [6].

Consider `COC(=O)C(F)(F)C(F)(F)C(F)(F)F`, for which the outcome in assay [1], in assay [2], in assay [3], in assay [4], in assay [5] and in assay [6] was inactive.

On to `CC1COCc2cc3c(cc21)C(C)(C)C(C)C3(C)C` (stereo not drawn), for which the half-maximal activity concentration (AC50) in assay [1] was 170 µM (active); in [2], 120 µM (active); in [3], 166 µM (active); in [4], 41.2 µM (active). For the same compound, the call in [5] and in assay [6] was inactive.

For the compound `O=C(O)C(=O)O`, the result in [1], in assay [2], in assay [3], in assay [4], in [5] and in assay [6] was inactive.

Consider `Nc1ccc(O)c(C(=O)O)c1`, for which the result in [1], in assay [2], in assay [3], in assay [4], in assay [5] and in [6] was inactive.

For the compound `FC(F)(F)C1(F)C(F)(F)C(F)(F)C(F)(F)C1(F)F`, the result in assay [1], in assay [2], in assay [3], in assay [4], in [5] and in [6] was inactive.

As for `FC(F)(F)C(F)(F)C(F)(F)Br`, the call in assay [1], in assay [2], in assay [3], in assay [4], in assay [5] and in assay [6] was inactive.

As to `NCc1cccc(CN)c1`, the call in assay [1], in assay [2], in assay [3], in assay [4], in assay [5] and in assay [6] was inactive.

`C=CC(F)(F)C(F)(F)C(F)(F)C(F)(F)F`: the compound was called inactive in [1], in [2], in [3], in assay [4], in assay [5] and in [6].

Take `O=C(O)CN(CCCN(CC(=O)O)CC(=O)O)CC(=O)O`: the compound was called inactive in assay [1], in assay [2], in assay [3], in assay [5] and in [6]. In [4], the AC50 is 6.54 µM (active).

In the case of `CCOCCOCC`, the outcome in assay [1], in assay [2], in [3], in assay [4], in [5] and in assay [6] was inactive.

In the case of `CCCCCCCCCCCC`, the result in assay [1], in assay [2], in assay [3], in [4], in assay [5] and in assay [7] was inactive. Also, the result in assay [8] was inactive.

For `COc1ccc(C#N)cc1`, the compound was called inactive in assay [1], in assay [2], in assay [3], in assay [4] and in assay [6].

Take `C=CC(=O)OCCC(F)(F)C(F)(F)C(F)(F)C(F)(F)C(F)(F)C(F)(F)F`: the call in [1], in [2], in [3] and in assay [6] was inactive. In assay [4], the AC50 is 18.6 µM (active).

As to `O=C(O)CCC(F)(F)C(F)(F)C(F)(F)C(F)(F)C(F)(F)C(F)(F)F`, the compound was called inactive in assay [1], in [2], in [3], in [5], in assay [6] and in [7]. Also, in assay [8], the result was inactive. In addition, in [4], the concentration at half-maximal activity (AC50) is 68.4 µM (active).

As to `Cc1cc(C(=C2C=CC(=Nc3ccc(S(=O)(=O)O)cc3)C=C2)c2ccc(Nc3ccc(S(=O)(=O)O)cc3)cc2)cc(S(=O)(=O)O)c1N`, the compound was called inactive in assay [1], in assay [2], in assay [3], in assay [4] and in [6].

On to `C=CC(=C)CC/C=C(\C)CCC=C(C)C`, for which the compound was classed as inactive in assay [1], in assay [2], in assay [3], in assay [6], in [9] and in assay [7]. For the same compound, in assay [8], the result was inactive. For the same compound, the AC50 in [4] was 19 µM (active).

With `CCCCC(CC)C(=O)OCCOCCOCCOCCOC(=O)C(CC)CCCC` (stereo not drawn), the compound was classed as inactive in assay [1], in assay [2], in [3], in [9], in assay [7] and in [8]. For the same compound, in assay [4], the half-maximal activity concentration (AC50) is 100 µM (active).

`O=P(O)(O)CCC(F)(F)C(F)(F)C(F)(F)C(F)(F)C(F)(F)C(F)(F)F`: the compound was called inactive in assay [1], in assay [2], in [3], in assay [4], in assay [5] and in assay [6]. Also, the outcome in assay [7] and in assay [8] was inactive.

Consider `O=C1OC(=O)C(F)(F)C1(F)F`, for which the compound was classed as inactive in [1], in assay [2], in assay [3], in [4] and in assay [6].

As for `CCC(=O)C=Cc1ccc(OC)cc1`, the compound was called inactive in [1], in assay [2] and in assay [6]. Further, the results for the AC50 in assay [3] and in assay [4] were 100 µM (active) and 27.1 µM (active), respectively.

With `CN(CCO)S(=O)(=O)C(F)(F)C(F)(F)C(F)(F)C(F)(F)C(F)(F)C(F)(F)C(F)(F)C(F)(F)F`, the outcome in assay [1], in [2], in assay [3], in assay [4], in assay [5] and in assay [6] was inactive. Also, the result in [7] and in assay [8] was inactive.

For the compound `C=COC(=O)C(C)(C)CCCCCC`, the outcome in assay [1], in assay [2], in assay [3] and in [6] was inactive. The AC50 in assay [4] was 142 µM (active); in [9], 29.9 µM (active); in assay [7] it was 31.3 µM (active); in assay [8], 34.4 µM (active).

`OCC(CO)(CBr)CBr`: the outcome in [1], in assay [2], in assay [3], in assay [4], in assay [5] and in [7] was inactive. In [8], the outcome was inactive.
